According to PubChem BioAssay AID504467 (National Center for Advancing Translational Sciences (NCATS), 2011):
Out of some 330,000 compounds screened, about 7,700 (2.3%) were called active. A call without a number means that no potency is given here. About 26% were inconclusive and are not listed. The call rests on the fitted dose curve; in most records, active means well fitted inhibition curve with a large enough effect; inconclusive means small, poorly fitted or top-dose-only effect, or effect the other way; inactive means flat fitted curve, though single readings scatter. The full list was thinned out, with actives kept by preference.

Test: qHTS screen for small molecules that inhibit ELG1-dependent DNA repair in human embryonic kidney (HEK293T) cells expressing luciferase-tagged ELG1; further: nearly all actives have a fitted effect of over 55% in size
Details: HEK293T ELG1-luciferase reporter, luminescence, 16 h, DNA damage induced by 5-fluorouridine; series mostly up to 46.1 µM
Procedure, shortened: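 Cells (2,000 per well) received 5-fluorouridine plus test compound or DMSO and were incubated 16 hr at 37 °C, 5% CO2. Luciferase activity was read by luminescence 30 min after ONE-Glo addition; signal suppression marked inhibition of damage-induced ELG1 function.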
Potency means the concentration at half of the fitted maximal effect.

Question: With `COc1cc(OC)c(C(=O)OC(C)C(=O)Nc2cc(C(F)(F)F)ccc2Cl)cc1OC` (stereo unspecified) as the molecule, how does the Potency read?
Answer: 14.6 µM (active)

Question: With `CC(=O)Oc1ccc2c(=O)oc(-c3ccc([N+](=O)[O-])cc3)nc2c1` as the molecule, how does the Potency read?
Answer: inactive

Question: With `COc1ccc(CNC(=O)COC(=O)c2sccc2C)cc1OC` as the molecule, how does the Potency read?
Answer: inactive

Question: With `O=C(Nc1ccc(S(=O)(=O)N2CCCCC2)cc1)c1cnccn1` as the molecule, how does the Potency read?
Answer: inactive

Question: With `COc1cccc(CNC(=O)C2CCCN(S(=O)(=O)N3CC(C)CC(C)C3)C2)c1` (stereo unspecified) as the molecule, how does the Potency read?
Answer: inactive

Question: With `Cc1cc(C)c(-c2csc(NC(=O)CCCc3nc4ccccc4c(=O)[nH]3)n2)c(C)c1` as the molecule, how does the Potency read?
Answer: 5.17 µM (active)

Question: For `COc1ccc(Cc2nnc(N/N=C/c3ccccc3O)[nH]c2=O)cc1OC`, which Potency is on record?
Answer: 4.11 µM (active)

Question: With `COc1ccc(S(=O)(=O)N2CCCCC2)cc1Br` as the molecule, how does the Potency read?
Answer: inactive

Question: For `CCNC(=O)NC(=O)C(C)OC(=O)C1CCN(S(=O)(=O)c2ccccc2F)CC1` (stereo unspecified), which Potency is on record?
Answer: inactive

Question: Which Potency does the source give for `CC(C)CN(C(=O)COC(=O)c1ccc(Cl)c(N)c1)c1c(N)n(Cc2ccccc2)c(=O)[nH]c1=O` here?
Answer: inactive

Question: For `FC(F)(F)c1nc(-c2ccccc2)ncc1-c1nnnn1-c1ccccc1`, which Potency is on record?
Answer: 20.6 µM (active)

Question: With `Cc1cnc(C(=O)N2CCCC(N3CCN(c4ccccc4F)CC3)C2)cn1` (stereo unspecified) as the molecule, how does the Potency read?
Answer: inactive

Question: Which Potency does the source give for `O=C(CCN1C(=O)c2ccccc2C1=O)Nc1ccncc1` here?
Answer: inactive

Question: For `COc1ccc(C2=Nn3c(nnc3-c3ccccc3OC)SC2)cc1OC1CCCC1`, which Potency is on record?
Answer: 20.6 µM (active)

Question: Which Potency does the source give for `Cc1cccc(C(=O)N[C@H](C(=O)NCc2cccs2)C(C)C)c1` here?
Answer: inactive

Question: With `CCOC(=O)c1c(-c2ccc(-c3ccccc3)cc2)csc1NC(=O)CCC(=O)O` as the molecule, how does the Potency read?
Answer: inactive

Question: Which Potency does the source give for `COCCn1cnnc1SCC(=O)Nc1cccc(S(=O)(=O)N2CCCCC2)c1` here?
Answer: inactive

Question: For `O=C(COC(=O)c1ccc(O)cc1O)c1ccc2c(c1)OCCO2`, which Potency is on record?
Answer: inactive

Question: Which Potency does the source give for `Cc1ccc(S(=O)(=O)Nc2nc(CN3CCOCC3)nc3sc(C)c(C)c23)cc1` here?
Answer: inactive

Question: With `CCc1nc2ccccc2c(C(=O)NCc2ccc(OC)cc2)c1C` as the molecule, how does the Potency read?
Answer: inactive

Question: With `O=C(CNC(=O)c1n[nH]c2ccccc12)Nc1cc(Cl)ccc1Cl` as the molecule, how does the Potency read?
Answer: inactive

Question: With `CN(CC(=O)Nc1cccc(F)c1)C(=O)C1=COCCO1` as the molecule, how does the Potency read?
Answer: inactive

Question: Which Potency does the source give for `O=C(Nc1ccc(N2CCOCC2)c(Cl)c1)c1ccc(S(=O)(=O)N2CCOCC2)cc1` here?
Answer: inactive

Question: Which Potency does the source give for `O=C1CCCc2c1nc(-c1cccc(Cl)c1)n2O` here?
Answer: inactive

Question: Which Potency does the source give for `CCOC(=O)c1c(-c2ccccc2)csc1NC(=S)NC(=O)c1ccccc1` here?
Answer: inactive

Question: For `COc1ccc(NC(=O)CN(C)C(=O)c2cc(-c3ccc(C)o3)nc3ccccc23)cc1`, which Potency is on record?
Answer: 20.6 µM (active)

Question: With `CCN(CC)C(=O)c1sc(NC(=O)c2ccco2)c(C#N)c1C` as the molecule, how does the Potency read?
Answer: inactive

Question: With `CCOc1ccc(NC(=O)CN(C)C(=O)c2cccc(S(=O)(=O)N3CCCC3)c2)cc1OCC` as the molecule, how does the Potency read?
Answer: inactive

Question: For `CCCN(CCC)CCCNC(=O)CNC(=O)c1nn(-c2ccc(OC)cc2)c(=O)c2ccccc12`, which Potency is on record?
Answer: inactive

Question: For `CC(=O)Nc1cccc(NC(=O)c2ccc3c(c2)CCN3S(C)(=O)=O)c1`, which Potency is on record?
Answer: inactive

Question: With `COC(=O)C(C)Oc1ccc2c(c1)O/C(=C\c1cccc(Br)c1)C2=O` (stereo unspecified) as the molecule, how does the Potency read?
Answer: inactive

Question: For `COC(=O)c1cc(S(=O)(=O)N2CCN(c3cc(C)ccc3C)CC2)c[nH]1`, which Potency is on record?
Answer: inactive

Question: With `COc1ccc(C(=O)Nc2ccc3nc(N4CCCCC4)cc(C)c3c2)cc1OC` as the molecule, how does the Potency read?
Answer: 23.1 µM (active)

Question: Which Potency does the source give for `N#CC(Cc1cc2ccccc2n1S(=O)(=O)c1ccccc1)OCc1ccccc1` (stereo unspecified) here?
Answer: inactive

Question: For `Cc1nn(-c2ccccc2)c(C)c1NC(=O)CCl`, which Potency is on record?
Answer: inactive

Question: Which Potency does the source give for `COC(=O)COc1ccc(S(=O)(=O)N2CCOCC2)cc1` here?
Answer: inactive

Question: For `CN(C)CCCN(C(=O)COc1ccccc1)c1nc2c(Cl)cccc2s1`, which Potency is on record?
Answer: inactive

Question: With `CCOc1ccc(S(=O)(=O)Nc2ccc(S(=O)(=O)Nc3cc(OC)ccc3OC)cc2)cc1` as the molecule, how does the Potency read?
Answer: inactive

Question: With `CNC(=O)c1ccsc1NC(=O)c1ccc(S(=O)(=O)N2CCc3ccccc32)cc1` as the molecule, how does the Potency read?
Answer: 18.4 µM (active)

Question: Which Potency does the source give for `CN(CCNC(=O)c1cc2c(-c3ccccc3F)nn(C)c2s1)C1CCCCC1` here?
Answer: inactive

Question: For `COc1ccc2[nH]c3nc(SCC(=O)NC4CC4)nnc3c2c1`, which Potency is on record?
Answer: inactive

Question: For `CCc1[nH]nc(C(=O)N2CCCC(CO)(Cc3ccc(F)cc3F)C2)c1C` (stereo unspecified), which Potency is on record?
Answer: inactive

Question: Which Potency does the source give for `O=C(NCCCN1CCCCC1)C1CCCN(c2ncnc3c2nc2n3CCCCC2)C1` (stereo unspecified) here?
Answer: inactive

Question: For `Oc1ccc2ccccc2c1C=Nc1ccccc1`, which Potency is on record?
Answer: inactive

Question: With `O=C(CN(CC1CCCO1)C(=O)CNS(=O)(=O)c1ccc(Cl)cc1)NCc1ccccc1` (stereo unspecified) as the molecule, how does the Potency read?
Answer: inactive

Question: For `Cc1nc2sc(C(=O)c3ccccc3)c(N)c2c2c1CCCC2`, which Potency is on record?
Answer: inactive

Question: For `COc1ccccc1N1CCN(C(=O)c2cc(-c3ccc(Cl)c(Cl)c3)on2)CC1`, which Potency is on record?
Answer: inactive

Question: For `CCCSC(=S)NC1CCS(=O)(=O)C1` (stereo unspecified), which Potency is on record?
Answer: 23.1 µM (active)

Question: With `CCn1c(=O)c(=O)n(CC)c2cc(S(=O)(=O)N3CCc4ccccc43)ccc21` as the molecule, how does the Potency read?
Answer: inactive

Question: With `CC1(C)C[C@H]2C3=CCC4[C@@]5(C)CC[C@H](O)[C@](C)(CO)C5CC[C@@]4(C)[C@]3(C)C[C@@H](O)[C@@]2(CO)[C@@H](O)[C@@H]1O` (stereo partly specified) as the molecule, how does the Potency read?
Answer: inactive

Question: With `Clc1ccc2nc(-c3ccccc3)nc(C(Cl)Cl)c2c1` as the molecule, how does the Potency read?
Answer: 2.31 µM (active)

Question: Which Potency does the source give for `COc1ccc(C(CCN(Cc2ccc(OC)c(OC)c2)C(=O)CCl)c2ccccc2)cc1` (stereo unspecified) here?
Answer: 20.6 µM (active)

Question: Which Potency does the source give for `O=C(CN1CCc2ccccc21)NC(c1ccccc1)c1ccccc1` here?
Answer: inactive

Question: For `CC(=O)Nc1ccc(NS(=O)(=O)c2ccc3c(c2)NC(=O)CC(=O)N3)cc1`, which Potency is on record?
Answer: inactive

Question: With `COc1ccc(-c2noc(CCCC(=O)NC3CCCC3)n2)cc1OC` as the molecule, how does the Potency read?
Answer: inactive

Question: For `Cn1cncc1C#Cc1c(-c2ccsc2)sc2ccccc12`, which Potency is on record?
Answer: inactive

Question: Which Potency does the source give for `CN(C)C(CNC(=O)c1cccc(S(=O)(=O)Nc2ccc(Br)cc2)c1)c1ccco1` (stereo unspecified) here?
Answer: inactive

Question: Which Potency does the source give for `Cc1nc(N2CCN(c3ccccn3)CC2)c2c(C)c(C(=O)Nc3ccc(F)c(Cl)c3)sc2n1` here?
Answer: 3.26 µM (active)

Question: With `CN=C(Nc1cccc(S(=O)(=O)N2CCOCC2)c1)c1ccccc1` as the molecule, how does the Potency read?
Answer: inactive

Question: Which Potency does the source give for `COc1ccc(NC(=O)c2cc([N+](=O)[O-])ccc2NC(=O)CNC2CCCCC2C)c(OC)c1` (stereo unspecified) here?
Answer: inactive

Question: Which Potency does the source give for `CCCc1nc(SCC(=O)Nc2ccccc2OC)c2c(=O)n(C)c(=O)n(C)c2n1` here?
Answer: 23.1 µM (active)
